PubChem BioAssay AID1159580 (chemical genetic matrix, 2015)
About 2,000 (36%) of roughly 5,500 compounds were called active. Not shown: some 18% with an inconclusive outcome. Rule as the data show it: active = normalized growth mostly below about 0.91 (no sharp cut-off); inconclusive = no clear call, values can overlap the other calls; inactive = mostly above about 0.92. Some of the results follow.

Experiment: chemical genetic growth profiling, strain panel (AID 1159580);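 also: tested at 20 µM; growth read once vehicle control cultures reached saturation at 30 °C; 1 = growth at the plate median or of vehicle wells; lower values mean less growth of the strain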
Conditions: growth OD

Measured: normalized growth

COc1cccc2c1cc([N+](=O)[O-])c1c(C(=O)O)cc3c(c12)OCO3
inactive: S. cerevisiae deletion strains, locus YJR066W, strain TOR1, stronger effect = lower value 0.912 | S. cerevisiae deletion strains, locus YJR075W, strain HOC1, stronger effect = lower value 1.04 | S. cerevisiae deletion strains, locus YKL009W, strain mrt4, stronger effect = lower value 0.967 | S. cerevisiae deletion strains, locus YKL068W, stronger effect = lower value 1.01 | S. cerevisiae deletion strains, locus YKL085W, strain MDH1 (second series), stronger effect = lower value 0.999 | S. cerevisiae deletion strains, locus YKL085W, strain MDH1, stronger effect = lower value 0.999 | S. cerevisiae deletion strains, locus YKL160W, strain elf1, stronger effect = lower value 1.01 | S. cerevisiae deletion strains, locus YKL190W, strain CNB1, stronger effect = lower value 1.02 | S. cerevisiae deletion strains, locus YKR001C, strain vps1, stronger effect = lower value 1.03 | S. cerevisiae deletion strains, locus YKR026C, strain gcn3, stronger effect = lower value 1.02 | S. cerevisiae deletion strains, locus YKR091W, strain srl3, stronger effect = lower value 1.02 | S. cerevisiae deletion strains, locus YLL001W, strain dnm1, stronger effect = lower value 1.01 | S. cerevisiae deletion strains, locus YLL026W, stronger effect = lower value 1.01 | S. cerevisiae deletion strains, locus YLL041C, strain sdh2, stronger effect = lower value 1.01 | S. cerevisiae deletion strains, locus YLR027C, strain aat2, stronger effect = lower value 1.02 | S. cerevisiae deletion strains, locus YLR039C, strain RIC1, stronger effect = lower value 1.06 | S. cerevisiae deletion strains, locus YLR058C, strain SHM2, stronger effect = lower value 1.01 | S. cerevisiae deletion strains, locus YLR102C, strain apc9, stronger effect = lower value 1.02 | S. cerevisiae deletion strains, locus YLR113W, strain HOG1, stronger effect = lower value 0.971 | S. cerevisiae deletion strains, locus YLR221C, strain rsa3, stronger effect = lower value 1.02 | S. cerevisiae deletion strains, locus YLR258W, strain gsy2, stronger effect = lower value 1.03 | S. cerevisiae deletion strains, locus YLR262C, strain YPT6 (second series), stronger effect = lower value 1 | S. cerevisiae deletion strains, locus YLR262C, strain YPT6, stronger effect = lower value 1.07 | S. cerevisiae deletion strains, locus YLR268W, strain sec22, stronger effect = lower value 1.06 | S. cerevisiae deletion strains, locus YLR320W, strain mms22, stronger effect = lower value 1.02 | S. cerevisiae deletion strains, locus YLR330W, strain CHS5, stronger effect = lower value 1.02 | S. cerevisiae deletion strains, locus YLR342W, strain FKS1 (second series), stronger effect = lower value 0.989 | S. cerevisiae deletion strains, locus YLR342W, strain FKS1, stronger effect = lower value 1.04 | S. cerevisiae deletion strains, locus YLR357W, strain rsc2, stronger effect = lower value 1.01 | S. cerevisiae deletion strains, locus YLR370C, strain arc18, stronger effect = lower value 1.03 | S. cerevisiae deletion strains, locus YLR371W, strain rom2, stronger effect = lower value 1.03 | S. cerevisiae deletion strains, locus YLR384C, strain iki3, stronger effect = lower value 1 | S. cerevisiae deletion strains, locus YLR418C, strain cdc73, stronger effect = lower value 1.01 | S. cerevisiae deletion strains, locus YML016C, strain PPZ1, stronger effect = lower value 1.01 | S. cerevisiae deletion strains, locus YML032C, strain rad52, stronger effect = lower value 0.99 | S. cerevisiae deletion strains, locus YML120C, strain ndi1, stronger effect = lower value 1.02 | S. cerevisiae deletion strains, locus YML124C, strain tub3, stronger effect = lower value 1.01 | S. cerevisiae deletion strains, locus YMR058W, strain fet3, stronger effect = lower value 1.02 | S. cerevisiae deletion strains, locus YMR078C, strain ctf18, stronger effect = lower value 1.02 | S. cerevisiae deletion strains, locus YMR125W, strain sto1, stronger effect = lower value 1.03 | S. cerevisiae deletion strains, locus YMR129W, stronger effect = lower value 1.02 | S. cerevisiae deletion strains, locus YMR205C, strain PFK2, stronger effect = lower value 1.05 | S. cerevisiae deletion strains, locus YMR223W, strain ubp8, stronger effect = lower value 1.01 | S. cerevisiae deletion strains, locus YMR231W, strain pep5, stronger effect = lower value 1.03 | S. cerevisiae deletion strains, locus YMR307W, strain GAS1, stronger effect = lower value 0.988 | S. cerevisiae deletion strains, locus YNL067W, strain RPL9B, stronger effect = lower value 1.04 | S. cerevisiae deletion strains, locus YNL071W, strain lat1, stronger effect = lower value 1.02 | S. cerevisiae deletion strains, locus YNL183C, strain NPR1, stronger effect = lower value 0.917 | S. cerevisiae deletion strains, locus YNL209W, strain ssb2, stronger effect = lower value 1.02 | S. cerevisiae deletion strains, locus YNL233W, strain BNI4, stronger effect = lower value 1.03 | S. cerevisiae deletion strains, locus YNL248C, strain rpa49, stronger effect = lower value 1.01 | S. cerevisiae deletion strains, locus YNL250W, strain rad50, stronger effect = lower value 1.01 | S. cerevisiae deletion strains, locus YNL271C, strain bni1, stronger effect = lower value 1.01 | S. cerevisiae deletion strains, locus YNL298W, strain CLA4, stronger effect = lower value 0.97 | S. cerevisiae deletion strains, locus YNL307C, strain MCK1, stronger effect = lower value 1.03 | S. cerevisiae deletion strains, locus YNL322C, strain KRE1 (second series), stronger effect = lower value 1.01 | S. cerevisiae deletion strains, locus YNL322C, strain KRE1, stronger effect = lower value 1 | S. cerevisiae deletion strains, locus YNR049C, strain mso1, stronger effect = lower value 1.02 | S. cerevisiae deletion strains, locus YNR052C, strain pop2, stronger effect = lower value 1 | S. cerevisiae deletion strains, locus YOL006C, strain TOP1, stronger effect = lower value 1.09 | S. cerevisiae deletion strains, locus YOL012C, strain htz1 1.07 | S. cerevisiae deletion strains, locus YOL147C, strain pex11, stronger effect = lower value 1.01 | S. cerevisiae deletion strains, locus YOR001W, strain rrp6, stronger effect = lower value 1.01 | S. cerevisiae deletion strains, locus YOR061W, strain CKA2, stronger effect = lower value 1.02 | S. cerevisiae deletion strains, locus YOR069W, strain VPS5, stronger effect = lower value 1.01 | S. cerevisiae deletion strains, locus YOR070C, strain gyp1, stronger effect = lower value 1.01 | S. cerevisiae deletion strains, locus YOR080W, strain dia2, stronger effect = lower value 1.02 | S. cerevisiae deletion strains, locus YOR083W, strain WHI5, stronger effect = lower value 1 | S. cerevisiae deletion strains, locus YOR106W, strain vam3, stronger effect = lower value 1.01 | S. cerevisiae deletion strains, locus YOR136W, strain idh2, stronger effect = lower value 1.02 | S. cerevisiae deletion strains, locus YOR144C, strain elg1, stronger effect = lower value 1.01 | S. cerevisiae deletion strains, locus YOR184W, strain ser1, stronger effect = lower value 1 | S. cerevisiae deletion strains, locus YOR231W, strain MKK1, stronger effect = lower value 0.928 | S. cerevisiae deletion strains, locus YOR265W, strain rbl2, stronger effect = lower value 1.01 | S. cerevisiae deletion strains, locus YOR270C, strain vph1, stronger effect = lower value 1.04 | S. cerevisiae deletion strains, locus YOR290C, strain snf2, stronger effect = lower value 0.995 | S. cerevisiae deletion strains, locus YOR316C, strain cot1, stronger effect = lower value 1.02 | S. cerevisiae deletion strains, locus YPL051W, strain arl3, stronger effect = lower value 1.01 | S. cerevisiae deletion strains, locus YPL055C, strain LGE1, stronger effect = lower value 1.04 | S. cerevisiae deletion strains, locus YPL078C, strain atp4, stronger effect = lower value 1.01 | S. cerevisiae deletion strains, locus YPL106C, strain sse1, stronger effect = lower value 1.03 | S. cerevisiae deletion strains, locus YPL240C, strain hsp82, stronger effect = lower value 1.01 | S. cerevisiae deletion strains, locus YPL241C, strain CIN2, stronger effect = lower value 1.01 | S. cerevisiae deletion strains, locus YPL256C, strain CLN2, stronger effect = lower value 0.926 | S. cerevisiae deletion strains, locus YPR119W, strain clb2, stronger effect = lower value 1.02 | S. cerevisiae deletion strains, locus YPR141C, strain kar3, stronger effect = lower value 1.02 | S. cerevisiae deletion strains, locus YPR163C, strain tif3, stronger effect = lower value 1.02 | S. cerevisiae deletion strains, locus YPR167C, strain met16, stronger effect = lower value 1.02 | S. cerevisiae deletion strains, strain wtn01, stronger effect = lower value 1.05 | S. cerevisiae strains, strain wild type, stronger effect = lower value 1.02
